Results on 29 compounds are retold here after PubChem BioAssay (NCATS).

Assay [1] relates to Zika virus NS2B-NS3 protease (unlinked complex). The experiment in a line: Primary screen GU Rhodamine qHTS for Zika virus inhibitors: Unlinked NS2B-NS3 protease assay (AID 1347159). Further: nearly all actives have a fitted effect of over 60% in size. Summed up:
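A qHTS format was used, with compound concentrations ranging up to 114 microM. Each compound was preincubated with 25 nM NS2B-NS3 protease, and the substrate was then added at 1.5 microM. Curves were fitted with a 4-parameter Hill model.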
(In general: In qHTS, concentration-response curves come from the screen itself.)

Assay [2] has as its system Zika virus NS2B-NS3 protease (linked construct). Briefly: Primary screen NINDS Rhodamine qHTS for Zika virus inhibitors (AID 1347160). Further: nearly all actives have a fitted effect of over 55% in size. The method in brief:
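Kinetic fluorescence (Ex 480 nm, Em 540 nm) over 15 min with 1.5 microM Rhodamine110 peptide and 25 nM linked protease.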

Inconclusive results are not listed. Values without a mark were called inactive. Activity calls are given as the source filed them. The call rests on the fitted dose curve; in most records, active means well fitted inhibition curve with a large enough effect; inconclusive means small, poorly fitted or top-dose-only effect; inactive means no such curve, though single readings can be large or run the other way.
On the % scale 0 is the no-effect control and ±100 the full control effect.

In the case of `Cc1ccnc(NC(=O)C(C)c2cccc(C(=O)c3ccccc3)c2)c1` (stereo not drawn), the Potency entry in assay [1] and in assay [2] was “inactive” each time.
Regarding `COc1ccc(C[C@H]2COC(=O)[C@@H]2Cc2ccc(O[C@@H]3O[C@H](CO)[C@@H](O)[C@H](O)[C@H]3O)c(OC)c2)cc1OC`, the Potency result in assay [1] and in assay [2] was “inactive” in each case.
On to `C=C(C)[C@@H]1CC[C@]2(C(=O)O)CC[C@]3(C(=O)O)[C@H](CCC4[C@@]5(C)CCC(=O)C(C)(C)C5CC[C@]43C)C12` (stereo partly drawn), for which the Potency result in assay [1] and in assay [2] was “inactive” each time.
`C=CC(C)(O)CC/C=C(\C)C(=O)OC1C(O)C(CO)OC(OC(=O)C23CCC(C)(C)CC2C2=CCC4C5(C)CCC(OC6OC(COC7OCC(OC(C)=O)C(O)C7OC7OC(COC(C)=O)C(O)C(O)C7OC(C)=O)C(O)C(O)C6OC6OCC(O)C(O)C6O)C(C)(C)C5CCC4(C)C2(C)C(O)C3O)C1OC1OCC(OC2OCC(O)C(OC3OCC(O)C(O)C3O)C2O)C(O)C1O` (stereo not drawn): the activity change, negative = inhibition was 23.6% [at 19.1 µM] in assay [1] and -13.7% [at 10.7 µM] in assay [2].
For `OC[C@H]1O[C@@H](OC/C=C/c2ccc(O)cc2)[C@H](O)[C@@H](O)[C@@H]1O`, the Potency result in assay [1] and in assay [2] was “inactive” throughout.
`CN1CCN(Cc2ccc(NC(=O)Cc3ccc(Oc4cc(NC(=O)C5CC5)ncn4)cc3)cc2C(F)(F)F)CC1`: the Potency entry in assay [1] and in assay [2] was “inactive” in each case.
With `CC(C)(C)c1ccc(C(=O)Nc2cn3cc(-n4ccnc4)ccc3n2)cc1`, the Potency entry in assay [1] and in assay [2] was “inactive” throughout.
As for `Cc1cn(CCN2CCN(c3ccccc3-c3cc(C#N)cc(C(=O)NCCCN4CCCC4)c3)CC2)c2ccccc12`, the Potency entry in assay [1] and in assay [2] was “inactive” each time.
Take `CC[C@@H](C)Nc1cc(C(=O)NC2CC3CC[C@@H](C2)N3c2ccc(C(=O)C3CC3)cn2)c(C)cc1C(N)=O` (stereo partly drawn): the Potency entry in assay [1] and in assay [2] was “inactive” in each case.
For the compound `COc1cc(-c2cn(C3CCc4c(F)cccc4N(CC(F)(F)F)C3=O)nn2)ccc1-n1cnc(C)c1` (stereo not drawn), the Potency result in assay [1] and in assay [2] was “inactive” throughout.
As for `O=C(N[C@@H]1CCCc2c1cnn2-c1ccc(F)cc1F)c1ccccn1`, the Potency entry in assay [1] and in assay [2] was “inactive” throughout.
Take `COc1cc([C@H]2O[C@H](c3cc(OC)c4c(c3)OCO4)[C@H](C)[C@H]2C)cc(OC)c1OC`: the Potency result in assay [1] and in assay [2] was “inactive” throughout.
Take `CN(C)C(=O)C(=O)c1cn(C)c2cc(Cl)c(C(=O)N3CCC(Cc4ccc(F)cc4)CC3)cc12`: the Potency entry in assay [1] and in assay [2] was “inactive” in each case.
As to `N#Cc1ccc(COc2ccc(-c3cccc4nc(NC(=O)C5CC5)nn34)cc2)cn1`, the Potency entry in assay [1] and in assay [2] was “inactive” each time.
With `C/C=C(\C)C(=O)O[C@H]1C=CC(=O)O[C@H]1/C=C/[C@@H](O)[C@H](C)O`, the Potency result in assay [1] and in assay [2] was “inactive” throughout.
In the case of `Cc1nnc(-c2ccc(-c3ccc(C(=O)Nc4ccc(O)c(N5CCN(C)CC5)c4)cc3)c(C)c2)o1`, the Potency result in assay [1] and in assay [2] was “inactive” in each case.
Regarding `CNC(=O)[C@@H](c1ccccc1)N1CCc2cc(OC)c(OC)cc2[C@@H]1CCc1ccc(C(F)(F)F)cc1`, the Potency result in assay [1] and in assay [2] was “inactive” throughout.
As for `COc1ccc2c(NC(=O)Nc3cccc(C(F)(F)F)n3)ccnc2c1`, the Potency entry in assay [1] and in assay [2] was “inactive” throughout.
Take `C=CS(=O)(=O)NC1CCN(C(=O)CNc2cc(I)c(Cl)cc2OC)CC1`: the Potency entry in assay [1] and in assay [2] was “inactive” each time.
`C=CCc1ccc(OC(C)Cc2ccc(OC)c(OC)c2)c(OC)c1` (stereo not drawn): the Potency entry in assay [1] and in assay [2] was “inactive” throughout.
For `Cc1cc2c(c(=O)o1)C=C1CC[C@H]([C@H](C)Cn3cnc(=N)c4[nH]cnc43)C[C@@H]1O2`, the Potency result in assay [1] and in assay [2] was “inactive” each time.
On to `C=C(C(=O)OC)[C@@H]1CC=C2C=CC(=O)[C@H](C)[C@@]2(C)C1`, for which the Potency entry in assay [1] and in assay [2] was “inactive” throughout.
For `CC(C)n1c(=O)c(C(=O)NC2CC3CCC(C2)N3C[C@@H](O)CN(C)S(C)(=O)=O)cc2ccccc21` (stereo partly drawn), the Potency entry in assay [1] and in assay [2] was “inactive” in each case.
As for `COc1ccc(NC(=O)c2ccc(-c3ccc(-c4nnc(C)o4)cc3C)cc2)cc1N1CCN(C)CC1`, the Potency result in assay [1] and in assay [2] was “inactive” in each case.
Consider `CCCc1cc2c(N3CCN(C4=NCC(C)(C)S4)CC3)ncnc2s1`, for which the Potency result in assay [1] and in assay [2] was “inactive” throughout.
`O=c1ccc2ccc(OCCCCN3CCN(c4cccc5sccc45)CC3)cc2[nH]1`: the Potency result in assay [1] and in assay [2] was “inactive” throughout.
For `O=C(c1c(F)ccc(NS(=O)(=O)N2CC[C@@H](F)C2)c1F)c1c[nH]c2ncc(-c3cnc(C4CC4)nc3)cc12`, the Potency result in assay [1] and in assay [2] was “inactive” each time.
With `CC(C)(C)OC(=O)c1ncn2c1C(C)(C)Nc1ccccc1-2`, the Potency result in assay [1] and in assay [2] was “inactive” throughout.
On to `CC[C@@H](C)[C@@H]1OC2(C=C[C@H]1C)C[C@@H]1C[C@H](C/C=C(\C)[C@H](O[C@H]3C[C@H](OC)[C@H](O[C@H]4C[C@H](OC)[C@H](NC(C)=O)[C@H](C)O4)[C@H](C)O3)[C@H](C)/C=C/C=C3\CO[C@H]4[C@H](O)C(C)=C[C@@H](C(=O)O1)[C@@]34O)O2` (stereo partly drawn), for which the Potency entry in assay [1] and in assay [2] was “inactive” throughout.
